Consider 105 compounds from ChEMBL document CHEMBL1857833, “Screening and optimization of specific chemical series against human African Trypanosomiasis (HAT)”.

Structures are written as SMILES. Where “and” joins values, the source holds several entries; their conditions need not be identical. Identical values can stand only once. About 390 (8.9%) of roughly 4,400 compounds showed an effect of 50% or more. Shown is part of a subset that was picked to be rich in strong results.

In this experiment the test system is Trypanosoma brucei. In words: DNDI: Inhibition of Human African Trypanosomiasis, SBRI 427, in vitro at 2 ug.mL-1. The experiment is classed as functional.
In general, % inhibition refers to the drop in the measured response relative to a control, in per cent. As for `COc1ccc(-c2nc(CNCCc3ccc(C)cc3)co2)cc1`, the “% inhibition” value was -3%. Then `COc1ccc(Oc2nc(C)ccc2/C(=N/O)NCc2cc(F)cc(F)c2)cc1`, with -8%. Then `Cc1ccc(/C(=N/O)NC2CCCCC2)c(Oc2ccc(Cl)cc2)n1`, with 22%. Regarding `O/N=C(\NCCN1CCOCC1)c1ccc(Oc2ccc(Cl)cc2)nc1`, the “% inhibition” value came to -2%. As to `COc1ccc(Oc2nc(C)ccc2/C(=N/O)NCc2ccc(C)o2)cc1`, the “% inhibition” value stood at 16%. `Cc1ccc(Oc2ncccc2/C(=N/O)NCc2ccccc2)c2c1CCC2`: the “% inhibition” value came to 99%. Then `Cc1ccc(/C(=N/O)NC(C)C)c(Oc2cccc(C(C)C)c2)n1`, with 7%; and `Cc1nccn1/C(=N\O)c1cccnc1Oc1ccccc1`, with 10%. Then `CSc1ccc(Oc2nc(C)ccc2/C(=N/O)NCC(C)(C)C)cc1`, with -6%; and `CN(/C(=N\O)c1cccnc1Oc1ccc(-n2cncn2)cc1)C1CCCCC1`, with 14%; and `CC(C)c1ccc(N/C(=N\O)c2ccc(Oc3ccc(-n4ccnc4)cc3)nc2)cc1`, with 11%. Regarding `COCCN(CCOC)Cc1coc(-c2ccc(C(C)(C)C)cc2)n1`, the “% inhibition” value was -1%. Then `CSc1ccc(Oc2ccc(/C(=N/O)NCc3ccccc3F)cn2)cc1`, with 95%; and `COc1cc2c(cc1OC)C(C(C)C)N(Cc1coc(-c3ccc(F)cc3)n1)CC2` (stereo not given), with 5%; and `CCOc1ccc(-c2nc(Cn3nc(N)cc3C)co2)cc1`, with 99%. For `Oc1ccc(-c2nc(CN3CCc4ccccc4C3)co2)cc1`, the “% inhibition” value was 8%. In the case of `CCOc1ccccc1-c1nc(CN(CC)c2cccc3ccccc23)co1`, the “% inhibition” value was 4%. Then `O/N=C(\NCc1cccnc1)c1cccnc1Oc1ccc(F)cc1Cl`, with 14%.

With `Cc1ccc(/C(=N/O)NC2CC(C)CC(C)(C)C2)c(OCc2ccccn2)n1` (stereo not given), the “% inhibition” value worked out at 56%. Then `COc1cccc(-c2nc(CN3CCN(c4ccccc4)CC3)co2)c1`, with 15%; and `Oc1ccc(-c2nc(CN3CCN(Cc4ccccc4)CC3)co2)cc1`, with 18%. Then `CC(C)CN/C(=N\O)c1ccnc(Oc2ccc(Cl)cc2)c1`, with 25%; and `Cc1ccc(/C(=N/O)NC2CC(C)CC(C)(C)C2)c(Oc2ccc(F)c(F)c2)n1` (stereo not given), with 11%; and `O/N=C(/c1cccnc1Oc1ccccc1F)N1CCCCC1`, with 23%.

For `COc1ccc(CN/C(=N\O)c2cccnc2OCC(C)C)cc1`, the “% inhibition” value is on record as -1%. For the compound `C[C@@H]1C(NCc2coc(-c3cccc(F)c3)n2)C[C@H]2C[C@@H]1C2(C)C` (stereo not given in full), the “% inhibition” value came out at 90%. As for `CC1CC(C)CN(/C(=N\O)c2ccc(Oc3ccc(Cl)cc3)nc2)C1` (stereo not given), the “% inhibition” value came out at 0%.

As to `CC1CCc2ccccc2N1/C(=N\O)c1cccnc1OCC(C)(C)C` (stereo not given), the “% inhibition” value is 84%. In the case of `Fc1cccc(-c2nc(CN3CCN(c4ncccn4)CC3)co2)c1`, the “% inhibition” value is reported as 6%.

Turning to `Brc1ccc(-c2nc(CNCCc3ccccn3)co2)cc1`, the “% inhibition” value turned out to be -9%.

With `O/N=C(\NCc1ccccn1)c1cccnc1Oc1cc(Cl)ccc1Cl`, the “% inhibition” value is recorded as 0%. Then `CC1C=CC(C)N1Cc1coc(-c2ccccc2Cl)n1` (stereo not given), with 0%. Then `Cc1ccc(/C(=N/O)N(C)C2CCN(C)CC2)c(Oc2cccnc2)n1`, with 9%; and `O/N=C(\NC1CCC1)c1ccc(Oc2c(F)c(F)cc(F)c2F)nc1`, with 100%. Then `CCC(NCc1coc(-c2ccc(OC(F)(F)F)cc2)n1)c1ccccc1` (stereo not given), with -21%; and `COc1ccc(Oc2ncccc2/C(=N/O)NC2CCc3ccccc32)cc1` (stereo not given), with 97%.

Regarding `O/N=C(\NC1CCC1)c1ccc(Oc2ccc3oc4ccccc4c3c2)nc1`, the “% inhibition” value was 94%. Then `Cc1ccc(/C(=N/O)N(C)c2ccccc2)c(Oc2ccc(Cl)cc2)n1`, with 22%; and `CSc1ccc(Oc2nc(C)ccc2/C(=N/O)N2c3ccccc3CCC2C)cc1C` (stereo not given), with 0%. Then `Cc1ccc(/C(=N/O)NCc2ccccn2)c(OCc2ccccn2)n1`, with -11%; and `Cc1ccccc1NCc1coc(-c2ccco2)n1`, with -2%; and `CCC(C)(C)N/C(=N\O)c1ccc(C)nc1Oc1cccc(C)c1`, with 19%. Regarding `COCCN(CCOC)Cc1coc(-c2ccc(O)cc2)n1`, the “% inhibition” value is 38%.

Take `CC1CCC(C)N1/C(=N\O)c1cccnc1Oc1ccc(-n2cncn2)cc1` (stereo not given): the “% inhibition” value is recorded as 9%. As for `Cc1ccc(/C(=N/O)N2C(C)C=CC2C)c(Oc2cccc(C(C)C)c2)n1` (stereo not given), the “% inhibition” value is 20%. `Fc1ccc(-c2nc(CNC3CCN(Cc4ccccc4)CC3)co2)cc1`: the “% inhibition” value was found to be -17%.

Regarding `COc1cccc(Oc2ccc(/C(=N/O)NCc3cccs3)cn2)c1`, the “% inhibition” value is reported as 2%. Take `COc1ccc(Oc2ncccc2/C(=N/O)N2CCCCC2)cc1`: the “% inhibition” value is 7%. Then `COC(=O)C1CCN(/C(=N\O)c2cccnc2Oc2cccc3ccccc23)CC1`, with 9%.

As for `COc1ccc(-c2nc(CNC(C)c3ccccc3)co2)cc1` (stereo not given), the “% inhibition” value is on record as 3%. Then `O/N=C(/c1ccc(Oc2cccc3c2CCCC3)nc1)N1CCN(c2ccccc2)CC1`, with 9%. Then `Cc1ccc(Oc2ncccc2/C(=N/O)N2CC=CCC2)c2c1CCC2`, with 14%; and `O/N=C(\NCCN1CCCC1)c1cccnc1Oc1ccccc1F`, with 30%; and `CN(CCc1ccccn1)Cc1coc(-c2ccccc2Cl)n1`, with 10%.

On to `Cc1ccc(/C(=N/O)N2CCCc3ccccc32)c(Oc2cccc(F)c2)n1`, for which the “% inhibition” value was 93%. Then `Cc1ccc(-c2nc(CNC[C@@H]3CCCO3)co2)cc1`, with 12%; and `CCCN(CCC)Cc1coc(-c2ccccc2Cl)n1`, with 16%; and `CCOc1ccccc1-c1nc(CNCc2ccc(C)o2)co1`, with 18%. For the compound `Cc1cc(C)cc(CN/C(=N\O)c2cccnc2OCc2ccccc2F)c1`, the “% inhibition” value came out at 83%. Take `CC(C)c1cccc(Oc2cc(/C(=N/O)N3CCN(c4ccccc4)CC3)ccn2)c1`: the “% inhibition” value was determined as 86%. Then `N/C(=N/O)c1cccnc1Oc1ccc2ccccc2c1`, with -3%. Then `Cc1ccc(/C(=N/O)n2ccnc2)c(OCc2ccccn2)n1`, with 16%; and `Oc1ccc(-c2nc(CNCc3ccccc3C(F)(F)F)co2)cc1`, with 18%; and `CC(C)COc1ncccc1/C(=N/O)N1C(C)CCC1C` (stereo not given), with -2%. As for `COc1cc(-c2nc(CNC3CCc4ccccc43)co2)cc(OC)c1OC` (stereo not given), the “% inhibition” value came to 28%.

As for `C=CCN1CCN(/C(=N\O)c2ccc(C)nc2Oc2ccc(C)cc2C)CC1`, the “% inhibition” value was 14%. `Cc1ccc(/C(=N/O)NCC(C)C)c(Oc2cccc(C(C)C)c2)n1`: the “% inhibition” value is recorded as 3%. Then `Cc1ccc(Oc2nc(C)ccc2/C(=N/O)NCC(C)C)c(C)c1`, with 20%. Regarding `CSc1ccc(Oc2cc(/C(=N/O)NCc3c(F)cccc3F)ccn2)cc1`, the “% inhibition” value is 19%. Then `COc1ccc(Oc2ncccc2/C(=N/O)NCc2ccco2)cc1`, with -14%. Then `CCOc1cccc(-c2nc(CNCCN3CCOCC3)co2)c1`, with -2%; and `O/N=C(\NC1CCCC1)c1cccnc1Oc1c(F)cccc1F`, with 100%; and `Cc1ccc(/C(=N/O)NCc2ccc(C)o2)c(OCc2ccccc2F)n1`, with 18%. Then `CCC(CC)CNCc1coc(-c2cccc(F)c2)n1`, with 18%; and `O/N=C(\NCC1CCCO1)c1ccc(Oc2ccc3oc4ccccc4c3c2)nc1` (stereo not given), with -8%.

With `COCC(C)N/C(=N\O)c1ccc(Oc2cc(C)cc(C(C)C)c2)nc1` (stereo not given), the “% inhibition” value was 18%. Regarding `CCOc1ccc(Oc2nc(C)ccc2/C(=N/O)N2CC(C)CC(C)C2)cc1` (stereo not given), the “% inhibition” value is given as 8%. Then `Cc1ccc(/C(=N/O)N2CCC3CCCCC3C2)c(Oc2cccc(F)c2)n1` (stereo not given), with 16%; and `CCCN/C(=N\O)c1cccnc1Oc1ccc2ccccc2c1`, with 25%. Then `Cc1ccc(Oc2cc(/C(=N/O)NCC(C)(C)C)ccn2)c(C)c1`, with 96%; and `Cc1cc(C)cc(Oc2ccc(/C(=N/O)NCC(C)C)cn2)c1`, with 90%; and `COc1cccc(Oc2ccc(/C(=N/O)NCC(C)C)cn2)c1`, with 19%.

In the case of `Cc1cc(C)cc(Oc2nc(C)ccc2/C(=N/O)N2CCCc3ccccc32)c1`, the “% inhibition” value is given as 53%.

Turning to `C[C@H]1C(NCc2coc(-c3cccc(F)c3)n2)C[C@@H]2C[C@H]1C2(C)C` (stereo not given in full), the “% inhibition” value is listed as 99%.

For the compound `O/N=C(\NC1CCCC1)c1ccnc(Oc2ccc(Cl)cc2)c1`, the “% inhibition” value is listed as 93%. Then `Cc1cc(N2CCN(Cc3coc(-c4cccc5ccccc45)n3)CC2)c2ccccc2n1`, with 52%; and `CCN(/C(=N\O)c1ccnc(Oc2ccc(F)c(F)c2)c1)C(C)C`, with 43%; and `COCCN(CCOC)Cc1coc(-c2ccc(Cl)cc2Cl)n1`, with 6%. Then `COCCN(/C(=N\O)c1ccnc(Oc2ccc(Cl)cc2)c1)C(C)C`, with 28%. Then `Cc1cc(C)cc(Oc2ccc(/C(=N/O)N3C(C)CCC3C)cn2)c1` (stereo not given), with 6%. As to `CC(C)(C)CN/C(=N\O)c1ccnc(Oc2ccc(F)c(Cl)c2)c1`, the “% inhibition” value amounted to 96%. Then `c1ccc(-c2nccn2Cc2coc(-c3cccc4ccccc34)n2)cc1`, with -1%; and `Cc1ccc(-c2nc(CNC34C[C@H]5C[C@@H](C3)C[C@@H](C4)C5)co2)cc1`, with 90%.

Regarding `CC(C)C(C)NCc1coc(-c2cccc(F)c2)n1` (stereo not given), the “% inhibition” value was 8% and 16%.

As for `CCc1ccc(Oc2ncccc2/C(=N/O)N2CC(C)CC(C)C2)cc1` (stereo not given), the “% inhibition” value is on record as 15%. As for `COc1ccc(Oc2ncccc2/C(=N/O)NCc2cc(C)cc(C)c2)cc1`, the “% inhibition” value is recorded as 79%. Take `Cc1cc(C)cc(Oc2ccc(/C(=N/O)N(C)C3CCCCC3)cn2)c1`: the “% inhibition” value was -8%. On to `COc1cccc(Oc2ccc(/C(=N/O)NC3CCC(C)CC3)cn2)c1` (stereo not given), for which the “% inhibition” value amounted to 89%. Regarding `COc1cc(C)ccc1Oc1nc(C)ccc1/C(=N/O)NCC1CCCCC1`, the “% inhibition” value came out at 0%.

With `C#CCNCc1coc(-c2ccc(OC)cc2)n1`, the “% inhibition” value was -25%. As for `Fc1ccc(-c2nc(CN(Cc3ccccn3)Cc3ccccn3)co2)cc1`, the “% inhibition” value stood at 48%. For the compound `Cc1cc(C)cc(CN/C(=N\O)c2ccnc(Oc3cccc4ccc(C)nc34)c2)c1`, the “% inhibition” value came out at 18%. For the compound `Cc1ccccc1-c1nc(CN(C)Cc2ccco2)co1`, the “% inhibition” value is reported as 2%. `Cc1cccc(-c2nc(Cn3ccnc3)co2)c1`: the “% inhibition” value came to 15%. Then `CCOc1ccccc1-c1nc(CN(CCC#N)CC2CCCO2)co1` (stereo not given), with -20%.
